In PubChem BioAssay (NCI):
This is part of a sample that, as a whole, favours compounds with a hit. Of some 79,000 tested, about 15% had one in any assay. No stated cut-off is given here; in the data, active means growth inhibition above about 70%; inactive means the rest.

Experiments:
[1] = NCI Yeast Anticancer Drug Screen. Data for the rad50 strain (AID 155);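 further: 0% = growth of vehicle-only cultures of the same strain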; conditions: S. cerevisiae rad50 strain growth inhibition; at 50.0 µM; hits give high values
Procedure, shortened: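 Cells are treated with compound, grown, and their growth is then scored against vehicle-only cultures of the same repair-deficient yeast strain.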

[2] = NCI Yeast Anticancer Drug Screen. Data for the mec2-1 strain (AID 157); conditions: S. cerevisiae mec2-1 strain, at 50.0 µM, hits give high values
Procedure, shortened: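 Compounds were applied to mec2-1 yeast cells. Their growth was then compared with that of vehicle-treated cultures to give growth inhibition.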

[3] = NCI Yeast Anticancer Drug Screen. Data for the mlh1 rad18 strain (AID 175); conditions: S. cerevisiae mlh1 rad18 strain growth inhibition; at 50.0 µM; hits give high values
Procedure, shortened: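 A repair-deficient yeast strain is exposed to test compound, and growth is scored relative to vehicle-treated controls.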

Measured: growth inhibition

Nc1ccccc1SC1CC(=O)N(c2ccccc2Cl)C1=O (stereo not drawn)
inactive: [1] -18.4% | [2] -33.1% | [3] -6.5%

CCOc1ccc(Br)cc1C=O
inactive: [1] 54.2% | [2] 17.4% | [3] 45.1%

CC1CCN(c2ccc([N+](=O)[O-])cc2[N+](=O)[O-])CC1
inactive: [1] 42.2% | [2] 3.85% | [3] 25.6%

Cn1/c(=N/Sc2nnnn2-c2ccccc2)sc2ccccc21
inactive: [1] 13.6% | [2] -13.9% | [3] 29.9%

O=c1oc(/C=C/c2ccccc2)nc2cc(Cl)ccc12
inactive: [1] 19.6% | [2] 10.1% | [3] 10.4%

CC1CC(C)(C)N=C(Cc2ccccc2)O1 (stereo not drawn)
inactive: [1] -26.6% | [2] -11.6% | [3] 2.05%

CC(C)Oc1ccc(C(=O)NS(=O)(=O)c2ccc(N)cc2)cc1
inactive: [1] -25% | [2] -32.5% | [3] -8.4%

Cc1cc(C)cc(NC(=O)c2ccccc2N)c1
inactive: [1] -5.15% | [2] -27.9% | [3] -4.6%

C=CCOc1cccc(OCC=C)c1C
inactive: [1] -14.9% | [2] -20% | [3] -3.9%

O=C(CCCCCCCCCCBr)OCc1ccccc1
inactive: [1] -34.2% | [2] -40% | [3] 5.9%

O=C(O)c1ccc(NCn2c(=S)[nH]c3ccccc32)cc1O
inactive: [1] -7.6% | [2] -42.5% | [3] -16.2%

CCCCCCCCCOCC(O)COc1ccccc1[N+](=O)[O-] (stereo not drawn)
inactive: [1] -9.2% | [2] -15.9% | [3] -5.5%

NC(=O)c1ccccc1OCC(O)CO (stereo not drawn)
inactive: [1] -7.6% | [2] -24.4% | [3] 26.1%

CC1=NN(c2ccccc2)C(=O)C1C(=O)c1ccccc1 (stereo not drawn)
inactive: [1] 22.2% | [2] -3.65% | [3] 14%

CCOc1ccc(N2C(=O)C3C4c5ccccc5C(c5ccccc54)C3C2=O)cc1 (stereo not drawn)
inactive: [1] 27% | [2] 6.45% | [3] 29%

Cc1ccc(N2C(=O)CC(Sc3ccccc3N)C2=O)cc1Cl (stereo not drawn)
inactive: [1] -15.5% | [2] -35.6% | [3] -11.9%

CN(C)/C=C/C(=O)c1ccccc1[N+](=O)[O-]
inactive: [1] 16.7% | [2] -11.4% | [3] 12.2%

OC1CCC2CN3CCc4c([nH]c5ccccc45)C3CC2C1 (stereo not drawn)
inactive: [1] 23.6% | [2] -9.5% | [3] 27.8%

c1coc(-c2nc(N=C3N=c4ccccc4=N3)[nH]c2-c2ccco2)c1
inactive: [1] 16.6% | [2] 18.9% | [3] 4%

CC(=O)NCc1cc(CNC(C)=O)c(C)cc1C
inactive: [1] -17.5% | [2] -13.7% | [3] -23.6%

CCCCCCCCOC(=O)C(=O)C(C#N)c1ccccc1 (stereo not drawn)
inactive: [1] 6.95% | [2] 6.3% | [3] 10.2%

COc1ccc(NC(=S)Nc2ccccn2)cc1
inactive: [1] -9.3% | [2] -12.3% | [3] 0.65%

O=[N+]([O-])c1ccc(-n2[nH]nnc2=S)cc1
inactive: [1] -6.7% | [2] -25% | [3] 16.1%

Cc1ccccc1NC(=S)Nc1ccccn1
inactive: [1] 22% | [2] -0.3% | [3] 10.3%

COc1ccccc1N1C(=O)CC(Sc2ccccc2N)C1=O (stereo not drawn)
inactive: [1] -2.4% | [2] -19.4% | [3] 13.1%

CCOC(=O)CN1C(=O)C(=O)c2ccccc21
inactive: [1] 18.9% | [2] 5.3% | [3] 24.4%

O=C1c2ccccc2C(=O)N1/N=C/c1cc(Br)ccc1O
inactive: [1] 22.2% | [2] -4.35% | [3] 10.4%

CCOC(=O)NC(C)(C)CN(C(=O)OCC)c1ccccc1
inactive: [1] -31.4% | [2] -39.6% | [3] -10.7%

Clc1ccc(C=NCCN=Cc2ccc(Cl)c(Cl)c2)cc1Cl
inactive: [1] -14.5% | [2] -20.3% | [3] -9.3%

CC1(C)OC(=O)C(=Cc2c(Cl)cccc2Cl)C(=O)O1
inactive: [1] 0.05% | [2] 7.85% | [3] -7.3%

NS(=O)(=O)c1ccc(NC(=O)/C=C/C(=O)O)cc1
inactive: [1] -11.9% | [2] -10.4% | [3] -4%
